Experimental data taken from the supplement of paper PMC11732987, “Enantioselective OTUD7B fragment discovery through chemoproteomics screening and high-throughput optimisation” (Communications Chemistry, 2025).

Experiments:
Experiment in all cases: log2 ratio of Biotin-Ahx-Ub-VS probe labelling (fragment/DMSO); higher = less target engagement (more negative = stronger competition), active = hit call of the paper (q ≤ 0.05, log2 ratio ≤ -1)
Details in all cases: compound concentration: 200 uM; treatment time: 3 h
USP9X = USP9X (UniProt Q93008)
Chain of USP9X (Q93008 whole entry, the tested form may be a part): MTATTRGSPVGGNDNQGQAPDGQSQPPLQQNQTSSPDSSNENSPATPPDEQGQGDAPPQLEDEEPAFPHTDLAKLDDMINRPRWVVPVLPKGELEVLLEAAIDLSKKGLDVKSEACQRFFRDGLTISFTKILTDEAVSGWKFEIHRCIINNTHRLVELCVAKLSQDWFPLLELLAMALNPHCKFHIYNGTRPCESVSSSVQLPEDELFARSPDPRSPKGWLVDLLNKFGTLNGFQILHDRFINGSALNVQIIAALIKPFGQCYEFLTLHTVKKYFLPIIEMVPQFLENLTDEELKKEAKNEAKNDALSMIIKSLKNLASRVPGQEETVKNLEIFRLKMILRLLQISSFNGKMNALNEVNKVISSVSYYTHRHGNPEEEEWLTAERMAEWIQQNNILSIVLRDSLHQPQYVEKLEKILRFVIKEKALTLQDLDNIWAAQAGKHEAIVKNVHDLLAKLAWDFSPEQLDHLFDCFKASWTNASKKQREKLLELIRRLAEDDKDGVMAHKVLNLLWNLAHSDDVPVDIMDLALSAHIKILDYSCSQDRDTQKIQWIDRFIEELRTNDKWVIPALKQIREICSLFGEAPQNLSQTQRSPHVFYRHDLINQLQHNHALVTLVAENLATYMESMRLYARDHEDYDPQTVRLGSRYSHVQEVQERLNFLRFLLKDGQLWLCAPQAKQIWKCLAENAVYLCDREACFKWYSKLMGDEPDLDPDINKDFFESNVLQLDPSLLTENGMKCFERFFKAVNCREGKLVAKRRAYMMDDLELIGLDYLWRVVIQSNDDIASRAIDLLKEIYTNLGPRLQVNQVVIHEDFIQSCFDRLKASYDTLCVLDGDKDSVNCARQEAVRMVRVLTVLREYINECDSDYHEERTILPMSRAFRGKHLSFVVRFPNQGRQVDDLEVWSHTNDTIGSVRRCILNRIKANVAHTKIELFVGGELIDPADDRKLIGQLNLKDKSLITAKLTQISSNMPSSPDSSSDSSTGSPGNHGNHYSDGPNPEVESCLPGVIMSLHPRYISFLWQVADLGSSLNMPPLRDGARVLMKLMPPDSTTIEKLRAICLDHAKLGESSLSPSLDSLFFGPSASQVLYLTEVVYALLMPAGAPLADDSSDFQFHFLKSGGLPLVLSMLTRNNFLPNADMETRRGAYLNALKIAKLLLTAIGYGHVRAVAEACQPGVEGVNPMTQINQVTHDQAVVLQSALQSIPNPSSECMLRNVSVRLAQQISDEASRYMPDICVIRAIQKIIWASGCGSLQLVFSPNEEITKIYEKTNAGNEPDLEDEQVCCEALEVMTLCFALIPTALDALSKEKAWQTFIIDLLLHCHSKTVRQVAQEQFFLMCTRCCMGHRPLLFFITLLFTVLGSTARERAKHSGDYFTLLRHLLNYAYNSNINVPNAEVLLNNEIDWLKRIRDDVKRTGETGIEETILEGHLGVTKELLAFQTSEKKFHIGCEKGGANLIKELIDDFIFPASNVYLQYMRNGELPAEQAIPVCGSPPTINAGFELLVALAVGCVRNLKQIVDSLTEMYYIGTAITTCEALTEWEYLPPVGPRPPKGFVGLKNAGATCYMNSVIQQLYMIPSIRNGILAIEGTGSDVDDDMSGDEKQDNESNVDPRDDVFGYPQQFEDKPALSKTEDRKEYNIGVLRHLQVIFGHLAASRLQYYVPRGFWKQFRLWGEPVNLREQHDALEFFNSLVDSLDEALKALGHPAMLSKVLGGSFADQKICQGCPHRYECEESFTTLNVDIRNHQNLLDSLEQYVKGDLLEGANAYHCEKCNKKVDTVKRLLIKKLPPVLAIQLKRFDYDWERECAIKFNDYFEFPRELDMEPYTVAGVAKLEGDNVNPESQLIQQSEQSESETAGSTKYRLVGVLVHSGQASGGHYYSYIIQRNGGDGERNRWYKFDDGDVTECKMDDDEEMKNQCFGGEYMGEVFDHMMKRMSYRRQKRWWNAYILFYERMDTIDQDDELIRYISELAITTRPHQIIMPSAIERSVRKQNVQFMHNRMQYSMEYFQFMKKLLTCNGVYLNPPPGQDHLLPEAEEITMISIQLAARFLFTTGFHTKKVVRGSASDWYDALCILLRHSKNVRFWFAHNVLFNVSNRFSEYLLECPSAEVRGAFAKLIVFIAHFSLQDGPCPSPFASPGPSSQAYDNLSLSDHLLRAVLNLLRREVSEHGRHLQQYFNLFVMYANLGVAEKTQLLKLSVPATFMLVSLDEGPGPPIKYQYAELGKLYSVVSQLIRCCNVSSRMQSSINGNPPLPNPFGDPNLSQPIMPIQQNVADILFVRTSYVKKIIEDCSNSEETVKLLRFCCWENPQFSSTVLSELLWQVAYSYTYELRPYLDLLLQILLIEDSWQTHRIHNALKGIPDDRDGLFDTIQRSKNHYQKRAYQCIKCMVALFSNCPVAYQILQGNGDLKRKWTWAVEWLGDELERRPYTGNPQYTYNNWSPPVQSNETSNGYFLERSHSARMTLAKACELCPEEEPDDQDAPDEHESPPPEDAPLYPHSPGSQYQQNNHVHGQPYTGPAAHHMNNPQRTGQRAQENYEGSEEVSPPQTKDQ
Summary of the method: (§1)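 HEK293T lysate (495 µg per sample, in Tris/CHAPS/IGEPAL buffer with protease inhibitors) was treated in triplicate with fragment at 200 µM or with DMSO for 3 h. It was then treated with Biotin-Ahx-Ub-VS (0.5 µM final) for 1 h. Labelled DUBs were NeutrAvidin-enriched, digested with LysC and trypsin, and run by diaPASEF LC-MS/MS. Spectronaut label-free quantities were global-median-normalised. Values are average log2 ratios fragment/DMSO by unpaired t-test, using proteins with ≥2 unique peptides.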

UniProt O00487 = biological target: UniProt O00487
Chain of UniProt O00487 (O00487 whole entry): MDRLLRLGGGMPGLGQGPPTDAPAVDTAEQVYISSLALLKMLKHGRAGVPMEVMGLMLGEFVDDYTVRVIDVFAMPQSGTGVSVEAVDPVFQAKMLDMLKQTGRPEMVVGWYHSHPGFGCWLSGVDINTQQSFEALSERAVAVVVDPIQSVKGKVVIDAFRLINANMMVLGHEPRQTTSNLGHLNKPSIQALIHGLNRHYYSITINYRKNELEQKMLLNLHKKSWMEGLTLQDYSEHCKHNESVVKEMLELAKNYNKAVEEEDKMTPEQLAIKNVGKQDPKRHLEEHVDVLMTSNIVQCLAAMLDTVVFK
Summary of the method: as §1

UniProt O00507 = biological target: UniProt O00507
Summary of the method: as §1

UniProt P51784 = biological target: UniProt P51784
Chain of UniProt P51784 (P51784 whole entry): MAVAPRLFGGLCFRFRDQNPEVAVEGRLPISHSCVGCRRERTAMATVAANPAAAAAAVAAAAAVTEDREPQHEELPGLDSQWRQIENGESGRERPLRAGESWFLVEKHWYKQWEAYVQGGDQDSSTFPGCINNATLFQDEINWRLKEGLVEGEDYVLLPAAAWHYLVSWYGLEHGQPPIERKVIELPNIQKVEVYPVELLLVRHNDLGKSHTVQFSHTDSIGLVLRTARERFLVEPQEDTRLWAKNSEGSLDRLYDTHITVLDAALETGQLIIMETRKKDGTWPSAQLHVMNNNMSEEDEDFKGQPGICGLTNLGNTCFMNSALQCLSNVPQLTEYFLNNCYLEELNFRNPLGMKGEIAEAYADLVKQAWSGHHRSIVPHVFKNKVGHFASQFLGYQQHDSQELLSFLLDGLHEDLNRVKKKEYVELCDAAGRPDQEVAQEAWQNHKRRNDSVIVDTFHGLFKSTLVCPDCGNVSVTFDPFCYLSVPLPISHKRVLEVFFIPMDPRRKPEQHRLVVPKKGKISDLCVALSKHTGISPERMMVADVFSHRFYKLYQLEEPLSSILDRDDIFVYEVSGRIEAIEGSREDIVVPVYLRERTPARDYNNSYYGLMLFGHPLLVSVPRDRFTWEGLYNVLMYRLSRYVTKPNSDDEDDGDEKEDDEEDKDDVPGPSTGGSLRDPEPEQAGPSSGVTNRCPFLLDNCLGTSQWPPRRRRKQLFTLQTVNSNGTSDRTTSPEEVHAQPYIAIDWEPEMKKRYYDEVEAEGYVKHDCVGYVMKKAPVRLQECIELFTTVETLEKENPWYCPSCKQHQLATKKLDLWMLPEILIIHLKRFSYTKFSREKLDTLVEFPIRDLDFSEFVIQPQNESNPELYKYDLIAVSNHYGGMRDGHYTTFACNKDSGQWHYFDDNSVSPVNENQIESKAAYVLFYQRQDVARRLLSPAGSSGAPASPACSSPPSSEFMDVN
Summary of the method: as §1

UniProt Q5T2D3 = biological target: T1, UniProt Q5T2D3
T1 sequence (whole entry): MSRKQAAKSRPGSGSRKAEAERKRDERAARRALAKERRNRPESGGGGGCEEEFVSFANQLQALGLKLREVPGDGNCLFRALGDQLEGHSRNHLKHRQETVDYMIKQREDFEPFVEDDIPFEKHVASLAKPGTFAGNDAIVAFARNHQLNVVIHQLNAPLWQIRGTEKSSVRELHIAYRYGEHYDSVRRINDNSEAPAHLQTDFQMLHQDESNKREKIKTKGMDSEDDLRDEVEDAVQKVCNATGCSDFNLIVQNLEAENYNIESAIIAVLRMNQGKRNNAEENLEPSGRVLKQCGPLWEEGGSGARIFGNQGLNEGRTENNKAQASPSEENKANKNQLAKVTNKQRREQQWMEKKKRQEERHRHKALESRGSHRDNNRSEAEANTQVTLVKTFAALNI
Summary of the method: as §1

UniProt Q8TE49 = biological target: T2, UniProt Q8TE49
T2 sequence (whole entry): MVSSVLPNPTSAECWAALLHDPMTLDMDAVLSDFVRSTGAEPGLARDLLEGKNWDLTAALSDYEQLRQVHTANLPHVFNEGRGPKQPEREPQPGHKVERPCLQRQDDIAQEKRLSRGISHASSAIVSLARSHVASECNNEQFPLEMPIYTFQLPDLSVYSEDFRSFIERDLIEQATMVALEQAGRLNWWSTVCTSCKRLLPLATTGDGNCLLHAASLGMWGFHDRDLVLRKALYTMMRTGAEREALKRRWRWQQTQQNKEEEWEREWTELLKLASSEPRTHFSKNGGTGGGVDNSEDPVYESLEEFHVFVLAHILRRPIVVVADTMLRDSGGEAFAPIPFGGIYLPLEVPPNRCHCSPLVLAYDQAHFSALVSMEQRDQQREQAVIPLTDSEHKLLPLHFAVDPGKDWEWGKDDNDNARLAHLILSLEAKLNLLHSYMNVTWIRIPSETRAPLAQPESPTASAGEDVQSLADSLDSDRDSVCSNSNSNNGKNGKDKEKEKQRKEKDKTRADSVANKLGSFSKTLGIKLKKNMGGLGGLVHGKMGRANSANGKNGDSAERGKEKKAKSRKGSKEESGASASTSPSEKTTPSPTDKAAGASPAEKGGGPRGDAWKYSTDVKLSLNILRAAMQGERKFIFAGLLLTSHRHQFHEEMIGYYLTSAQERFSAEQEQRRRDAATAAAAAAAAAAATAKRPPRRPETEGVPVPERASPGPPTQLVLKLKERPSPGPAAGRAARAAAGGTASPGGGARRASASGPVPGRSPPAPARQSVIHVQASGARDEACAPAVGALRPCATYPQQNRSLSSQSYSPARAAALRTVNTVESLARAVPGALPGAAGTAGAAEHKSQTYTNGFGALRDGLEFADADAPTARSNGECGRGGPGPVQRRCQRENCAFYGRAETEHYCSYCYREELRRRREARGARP
Summary of the method: as §1

UniProt Q9P2H5 = biological target: T3, UniProt Q9P2H5
T3 sequence (whole entry): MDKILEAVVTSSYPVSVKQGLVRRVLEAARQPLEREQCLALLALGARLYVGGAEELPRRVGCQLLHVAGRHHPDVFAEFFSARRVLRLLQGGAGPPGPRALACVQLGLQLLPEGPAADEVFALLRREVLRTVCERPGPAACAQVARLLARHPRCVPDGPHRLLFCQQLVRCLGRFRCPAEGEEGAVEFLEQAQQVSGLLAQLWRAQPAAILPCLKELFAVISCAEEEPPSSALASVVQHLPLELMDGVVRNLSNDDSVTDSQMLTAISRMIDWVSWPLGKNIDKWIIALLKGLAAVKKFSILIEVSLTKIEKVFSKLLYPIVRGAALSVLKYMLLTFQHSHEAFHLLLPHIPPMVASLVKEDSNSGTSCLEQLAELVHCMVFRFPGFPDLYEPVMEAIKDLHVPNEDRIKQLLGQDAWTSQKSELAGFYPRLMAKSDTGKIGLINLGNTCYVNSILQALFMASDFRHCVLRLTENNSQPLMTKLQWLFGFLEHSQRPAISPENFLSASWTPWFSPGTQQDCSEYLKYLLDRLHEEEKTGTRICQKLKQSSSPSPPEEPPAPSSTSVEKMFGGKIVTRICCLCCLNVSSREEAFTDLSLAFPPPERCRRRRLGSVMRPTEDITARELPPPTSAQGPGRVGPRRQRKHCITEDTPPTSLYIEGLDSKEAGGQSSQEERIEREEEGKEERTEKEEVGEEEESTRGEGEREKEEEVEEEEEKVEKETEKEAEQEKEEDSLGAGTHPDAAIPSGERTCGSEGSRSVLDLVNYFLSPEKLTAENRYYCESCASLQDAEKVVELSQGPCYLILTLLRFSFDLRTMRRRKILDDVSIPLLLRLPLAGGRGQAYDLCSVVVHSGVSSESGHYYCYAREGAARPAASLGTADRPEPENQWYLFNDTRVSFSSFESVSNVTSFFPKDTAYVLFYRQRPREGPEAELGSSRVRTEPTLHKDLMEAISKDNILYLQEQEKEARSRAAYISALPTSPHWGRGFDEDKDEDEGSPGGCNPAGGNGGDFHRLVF
Summary of the method: as §1

UniProt Q9UGI0 = biological target: T4, UniProt Q9UGI0
T4 sequence (whole entry): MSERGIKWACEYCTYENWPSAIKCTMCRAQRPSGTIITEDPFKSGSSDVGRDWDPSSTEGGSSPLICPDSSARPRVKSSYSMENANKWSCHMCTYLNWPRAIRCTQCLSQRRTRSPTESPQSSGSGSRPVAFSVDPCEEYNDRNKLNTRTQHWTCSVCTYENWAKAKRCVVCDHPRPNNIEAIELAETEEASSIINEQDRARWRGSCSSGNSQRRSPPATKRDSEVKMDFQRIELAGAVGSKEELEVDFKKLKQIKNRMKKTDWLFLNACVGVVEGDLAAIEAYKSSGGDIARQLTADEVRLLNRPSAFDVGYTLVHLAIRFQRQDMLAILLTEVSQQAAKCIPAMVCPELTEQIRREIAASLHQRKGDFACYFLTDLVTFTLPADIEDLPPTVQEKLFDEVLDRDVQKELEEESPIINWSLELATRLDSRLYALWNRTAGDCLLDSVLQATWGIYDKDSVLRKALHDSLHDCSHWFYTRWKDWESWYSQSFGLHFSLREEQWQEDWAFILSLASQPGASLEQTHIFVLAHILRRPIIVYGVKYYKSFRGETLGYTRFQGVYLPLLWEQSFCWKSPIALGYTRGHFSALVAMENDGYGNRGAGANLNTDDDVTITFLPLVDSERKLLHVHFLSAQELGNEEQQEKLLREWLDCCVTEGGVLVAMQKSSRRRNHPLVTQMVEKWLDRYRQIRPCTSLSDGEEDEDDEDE
Summary of the method: as §1

YOD1 = biological target: T5, YOD1 (UniProt Q5VVQ6)
T5 sequence (whole entry): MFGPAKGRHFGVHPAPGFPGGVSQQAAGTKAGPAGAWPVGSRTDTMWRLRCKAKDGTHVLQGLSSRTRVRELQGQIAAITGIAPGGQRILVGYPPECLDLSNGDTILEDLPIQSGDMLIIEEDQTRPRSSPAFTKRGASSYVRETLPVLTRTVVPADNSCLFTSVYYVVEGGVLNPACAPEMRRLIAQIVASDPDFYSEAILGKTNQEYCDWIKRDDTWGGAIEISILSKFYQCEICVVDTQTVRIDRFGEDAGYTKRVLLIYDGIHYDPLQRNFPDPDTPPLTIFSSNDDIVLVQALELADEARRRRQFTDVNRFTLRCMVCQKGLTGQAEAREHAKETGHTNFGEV
Summary of the method: as §1

Measured: log2 ratio of Biotin-Ahx-Ub-VS probe labelling

O=C(CCl)NC1CCN(C(=O)C2CCCCC2)CC1
inactive: USP9X 0.243 | UniProt O00487 0.0749 | UniProt O00507 -0.257 | UniProt P51784 0.122 | UniProt Q5T2D3 0.0478 | UniProt Q8TE49 -0.283 | UniProt Q9P2H5 0.125 | UniProt Q9UGI0 -0.0541 | YOD1 -0.0714
